{
  "source": "the OligoGym collection",
  "data": [
    {"target": "SPESP1", "assay": "pooled miR-30 sensor sort-seq; sequence = guide strand", "details": "shRNA", "values": [
      {"sequence": "TTGTTTGGTTTGATCGACCAGA", "sensor-assay potency score (higher = more potent)": -0.327},
      {"sequence": "TAGATGATTCAGTAACAACTGG", "sensor-assay potency score (higher = more potent)": -0.346},
      {"sequence": "ATGTATTGAATACTGTAGCAGC", "sensor-assay potency score (higher = more potent)": -1.16},
      {"sequence": "TATTGAATACTGTAGCAGCTTT", "sensor-assay potency score (higher = more potent)": -0.369},
      {"sequence": "TTGTTTTGCAGCTGGCTCCGGC", "sensor-assay potency score (higher = more potent)": -0.682},
      {"sequence": "TTTCTATCGCAGTTTCACCTGA", "sensor-assay potency score (higher = more potent)": -0.0302},
      {"sequence": "TAGATCTAGAATTACACAGCAT", "sensor-assay potency score (higher = more potent)": -0.409}
    ]},
    {"target": "SPINK5", "assay": "pooled miR-30 sensor sort-seq; sequence = guide strand", "details": "shRNA", "values": [
      {"sequence": "TTTTCTTGAAGCTTTGCCCTTT", "sensor-assay potency score (higher = more potent)": 0.275},
      {"sequence": "TTGCTCTTGCTCTTTCTTCTTG", "sensor-assay potency score (higher = more potent)": -0.499},
      {"sequence": "TTATTGATGTGCATCTTGCCAT", "sensor-assay potency score (higher = more potent)": -0.0441},
      {"sequence": "TTGAGAAGCTCTAACATGGGAT", "sensor-assay potency score (higher = more potent)": -0.174},
      {"sequence": "TTTCTTTTGCTTCTTGCTGGAA", "sensor-assay potency score (higher = more potent)": -0.544},
      {"sequence": "TTGTGCATCCAAGTCTTCCATC", "sensor-assay potency score (higher = more potent)": -1.09},
      {"sequence": "ATACTCAGCACATTCGTCCTGA", "sensor-assay potency score (higher = more potent)": 0.519},
      {"sequence": "TTTTGTTTCTAGCTCGTGCTTC", "sensor-assay potency score (higher = more potent)": 0.162},
      {"sequence": "TTGTATAGAACTTTCCATCAGC", "sensor-assay potency score (higher = more potent)": -0.111},
      {"sequence": "TTTAAAATCATCACAATTCAGC", "sensor-assay potency score (higher = more potent)": -0.669},
      {"sequence": "TTGAAAAAATTTCTTATCCTGG", "sensor-assay potency score (higher = more potent)": -0.827},
      {"sequence": "TCTCTTTTGACTTTTGCTCTGG", "sensor-assay potency score (higher = more potent)": -0.0301}
    ]}
  ]
}
